# NPR1 activator = GC-A (human) enzyme activation. P16066. HEK293 GC-A cells, cGMP TR-FRET, EC30 ANP; 0% at EC30 ANP, 100% saturating ANP. activation, % at 10 µM. 370,000 compounds, 0.14% hits; in the data active = activation above about 40%
# ALR H2O2 inh = blocks human ALR sulfhydryl oxidase activity; P55789; purified ALR, DTT oxidation, H2O2 HRP-luminol luminescence; inhibition, % (test concentration not listed); 290,000 compounds, 3.8% hits; AID 485317;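 active = mean replicate inhibition above about 79%, with every replicate also reaching it, limit read from the data; inconclusive = only one of the two criteria met; inactive = mean below limit and not every replicate reaching it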
# HDAC3 inh = human HDAC3 inhibition | 320,000 compounds, 0.15% hits | inhibition, % at 8.3 µM | recombinant HDAC3, fluorogenic peptide/trypsin coupled, fluorescence; in the data active = inhibition above about 26%, passing the limit was not always enough; inconclusive = no clear call, values can overlap the other calls
# NPR2 activator = GC-B (human) receptor activation. HEK293-GC-B cells, CNP EC30, cGMP TR-FRET; 0% at EC30 CNP, 100% saturating CNP. 370,000 compounds, 0.11% hits. activation, % at 10 µM. AID 1920062. P20594;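 active = activation at 10 µM reaching about 35% in either raw or pattern-adjusted values, limit read from the data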
# A number is an active result; 0 = inactive; ? = inconclusive; - = no result shown. Many of the other results were omitted from the sample, so hits are more common in it than they were.
SMILES,NPR1 activator,ALR H2O2 inh,HDAC3 inh,NPR2 activator
CCOC(=O)N1CCC(NC(=O)c2cc(S(=O)(=O)N3CCC4(CC3)OCCO4)ccc2F)CC1,0,99.5,0,0
CC(CC(=O)N1CCc2ccccc21)n1cccn1 (centres undefined),0,0,0,0
COc1ccc(-c2nc(CS(=O)CC(=O)NCc3ccc(Cl)cc3)c(C)o2)cc1OC (centres undefined),0,99,0,0
CC(C)(C)c1ccc(-c2nnc(SCC(=O)Nc3cccc4ccccc34)n2Cc2ccco2)cc1,0,-,-,0
N#CC1=C(C2CC2)CC(c2ccccc2)C(C#N)=C1N (centres undefined),0,0,0,0
C=CCn1c(SCC(=O)Nc2ccccc2F)nnc1C(C)NC(=O)c1ccccc1F (centres undefined),0,0,0,0
COc1cc(OC)cc(C(=O)NC(C(=O)Nc2ccc3c(c2)OCO3)C(C)C)c1 (centres undefined),0,0,0,0
CCCOC(=O)c1ccc(OC(=O)c2ccco2)cc1,0,0,33,0
CCn1cnc2c1c(=O)n(Cc1ccc(C(=O)OC)cc1)c(=O)n2Cc1ccccc1,0,0,0,35.1
CSc1cccc(NC(=O)CN2C(=O)c3ccccc3S2(=O)=O)c1,0,95,0,0
O=C(NCc1ccccc1C(F)(F)F)C1CC(c2ccccc2[N+](=O)[O-])=NO1 (centres undefined),0,0,0,0
Cc1ccc(-c2nnc(Nc3ccc4c(c3)OCO4)c3ccccc23)cc1S(N)(=O)=O,0,-,-,0
OCC1CCCN(C(=S)Nc2ccc(Nc3ccccc3)cc2)C1 (centres undefined),0,100,0,0
COc1cc(NC(=O)NCCN2CCN(c3ccccc3)CC2)cc(OC)c1OC,0,98,0,0
Cc1cc(NS(=O)(=O)c2ccc(NC(=O)Nc3cccc(Cl)c3)cc2)no1,0,98,0,0
Cc1ccccc1CS(=O)(=O)Cc1ccc(C(=O)Nc2cccc(Cl)c2F)o1,0,-,-,0
CCN1C(=S)N[C@@H](c2cccc(F)c2)C(C(=O)OC)=C1C,0,0,0,45
O=C(Nc1ccc(N2CCN(C(=O)c3ccccc3F)CC2)cc1)c1ncn[nH]1,0,-,0,0
CN(C)c1ccc(/C=N/NC(=O)c2ccc3c(c2)OCO3)cc1,0,97.5,0,0
COc1ccccc1Nc1c2ccccc2nc2ccccc12,0,99,0,0
CCOC(=O)CNC(=O)CSc1nc(-c2ccc(OC)cc2)ns1,0,0,0,0
N#C/C(=C\c1ccc(N2CCCCC2)o1)C(=O)Nc1cccc(Br)c1,0,0,0,0
CCN(CC)c1ccc(C(=O)O)cc1,0,0,0,0
COc1ccc(NC(=O)CCC(=O)c2cccs2)cc1Cl,0,0,0,0
CCc1cccc(NC(=O)CSCc2nc3sc(C)c(C)c3c(=O)[nH]2)c1,0,0,0,0
SMILES,NPR1 activator,ALR H2O2 inh,HDAC3 inh,NPR2 activator
O=C(Oc1ccc(N2C(=O)CCC2=O)cc1)c1ccco1,0,0,0,0
O=C(CSc1nc(=O)n(CCCN2CCOCC2)c2c1CCCC2)Nc1ccc(F)c(F)c1,0,0,0,0
COc1ccc(-c2nc(N)n(C(=O)c3ccc(C)cc3)n2)cc1,0,0,32,0
Cc1nc(C)c(-c2csc(Nc3ccc(O)c(C(=O)O)c3)n2)s1,0,89,0,0
Cc1ccc(S(=O)(=O)N2CCOCC2)cc1C(=O)OCC(=O)c1c(N)n(C)c(=O)n(C)c1=O,0,-,0,0
O=C(CCl)N=c1sccn1Cc1ccc(Cl)cc1Cl,0,95,0,0
CCN(CC)c1ccc(NC(=O)COC(=O)CCC(=O)c2cccs2)cc1,0,99,0,0
C=CCNC(=O)/C(=C/c1cccc([N+](=O)[O-])c1)NC(=O)c1ccco1,0,0,0,0
CCn1c(CSCc2ccc(Cl)cc2)n[nH]c1=S,0,0,0,0
CN(C)c1cccc(/C=C(\C#N)c2ccccc2)c1,0,99,0,0
O=C1CCCCN1CCC(=O)N1CCCC(Nc2ccccc2)C1 (centres undefined),0,0,0,0
N#CCCn1cc(C(CC(=O)c2ccc(Br)cc2)C(=O)O)c2ccccc21 (centres undefined),-,91,0,-
Cc1cccc(-c2nc(CSCC(=O)NCCCN3CCOCC3)c(C)o2)c1,0,99,0,0
CCN(CC)c1ccc(/C=N/Nc2ccc(C)cc2)c(O)c1,0,0,0,0
CC1=C(C(=O)N2CCCCCC2)CC(CC(=O)NCC2CCCCC2)C(=O)N1CCCN1CCCC1=O (centres undefined),0,-,-,0
Cc1oc(-c2ccccc2)cc1C(=O)Nc1cccc(C(=O)O)c1,0,84,0,0
CCOC(=O)N1CCN(Cc2nc(N)nc(Nc3ccc(Cl)cc3)n2)CC1,0,0,0,0
CCN(CC)c1ccc(NC(=O)COC(=O)C23CCC(=O)N2c2ccccc2S3)cc1 (centres undefined),0,97,0,0
CCCCCCCCN1C(=O)[C@H](CC(=O)NCCCOCCCC)C[C@@]2(C(=O)OC)CCCCC=C12,0,-,-,0
COC(=O)C[C@H]1CC[C@@H]2[C@@H](COc3ccc(NC(=O)Nc4cccc(C)c4)cc3C(=O)N2C)O1,0,-,-,0
COc1cccc(C(=O)COC(=O)c2cccs2)c1,0,0,0,0
Nc1cc2c(cc1C(=O)c1ccccc1)OCCO2,0,98,0,0
O=C(c1cccc2ccccc12)N1CCN=C1SCc1ccc([N+](=O)[O-])cc1,0,98.5,0,0
CCOC(=O)C1CCN(S(=O)(=O)c2cccc(-c3csc(C)n3)c2)CC1,0,98.6,0,0
O=C1CCc2cc(S(=O)(=O)N3CCCCC3)cc3c2N1CC3,0,0,0,0
SMILES,NPR1 activator,ALR H2O2 inh,HDAC3 inh,NPR2 activator
CN(C)c1ccc(N2CC(C)(C)C2=O)cc1,0,99.1,0,0
CC(C)c1ccc(NC(=O)CSc2n[nH]c(=O)n2-c2ccc3c(c2)OCCO3)cc1,0,0,0,0
CCC1CCCCN1C(=O)COC(=O)c1cc(=O)[nH]c2ccccc12 (centres undefined),0,-,0,0
Cc1cccc(C)c1N=Nc1c(C)cc(O)cc1C,0,92,0,0
Cc1ccc(C(=O)NC(=C(Cl)Cl)S(=O)(=O)c2ccc(C)cc2)cc1,0,98.7,0,0
O=[N+]([O-])c1cccc(C2Nc3ccccc3CO2)c1 (centres undefined),0,-,-,0
COc1ccc(N)cc1NC(=O)CN1CCCC1,0,96.9,0,0
COc1ccc(C(=O)CCC(=O)N2CCN(c3ccc(C)cc3)C(C)C2)cc1 (centres undefined),0,99.0,0,0
OCCN(CCO)CC(O)Cn1c2ccccc2c2ccccc21 (centres undefined),0,0,0,0
COc1ccc(/C=N/N2CCN(C)CC2)cc1O,0,98.8,0,0
O=C(CN1CCN(Cc2ccccc2)CC1)N/N=C\c1ccccc1[N+](=O)[O-],0,-,-,0
Cc1occc1-c1n[nH]c(=S)n1-c1ccccc1,0,94,0,0

# Assay outcomes: PubChem BioAssay, several laboratories
